Assay outcomes (PubChem)
D1 potentiator – enhances dopamine response at the human D1 receptor; P21728; HEK293 TREx D1 cells, calcium flux, dopamine EC20 potentiation; potentiation, % at 10 µM; 0.036% of 360,000 active; AID 504651; in the data active = potentiation above about 30%
USP2a inh – inhibitors of human ubiquitin-specific protease USP2a; O75604; USP2 core, Ub-CHOP2 coupled fluorogenic reporter, 485/531; AID 463254; 0.01% of 330,000 active; Potency, µM (doses to about 38.3 µM), usual class: inhibitors
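Cell-free coupled assay: 10nM USP2 core preincubated 30min RT with compound in Tris-HCl pH 8.0/CaCl2/CHAPS buffer, then 25nM Ub-CHOP2 and 25nM reporter substrate; fluorescence (Ex 485/Em 531) read after 60min RT, normalized to NEM inhibition, concentration-response curves fitted.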
D1 ag – activates the human D1 dopamine receptor; P21728; HEK293 T-REx D1 cells, calcium flux, agonist mode; activation, % at 2 µM; 1% of 360,000 active; AID 504660; in the data active = activation above about 30%
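Inducible HEK293 T-REx D1 cells, force-coupled to calcium signalling, were plated at 4000 cells/well with tetracycline and held overnight at 30 C. After no-wash calcium dye loading, compound-evoked calcium rise over 180 s flagged agonists.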
Eya2 phos inh – Eya2 (human) phosphatase inhibition; recombinant Eya2, OMFP fluorescence dephosphorylation (OMFP is methylfluorescein phosphate); O00167; Potency, µM (titrated, usually from 76.9 µM), hits mostly inhibitors; 0.006% of 330,000 active; AID 488837
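Eya2 protein (added as 0.2 uM solution) was preincubated with compound for 10 min at ambient temperature in 50 mM HEPES pH 7.5, 50 mM NaCl, 5 uM MgCl2, 0.05% BSA, 1 mM DTT. OMFP (added at 50 uM) then reacted 10 min; fluorescence read at 485/525 nm.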
GALK inh – blocks human galactokinase activity | Potency, µM (highest dose often 57.5 µM), hits mostly inhibitors | AID 1868 | P51570 | 0.007% of 270,000 active | Purified GALK, Kinase-Glo residual ATP luminescence
Target sequence (P51570 whole entry, looked up): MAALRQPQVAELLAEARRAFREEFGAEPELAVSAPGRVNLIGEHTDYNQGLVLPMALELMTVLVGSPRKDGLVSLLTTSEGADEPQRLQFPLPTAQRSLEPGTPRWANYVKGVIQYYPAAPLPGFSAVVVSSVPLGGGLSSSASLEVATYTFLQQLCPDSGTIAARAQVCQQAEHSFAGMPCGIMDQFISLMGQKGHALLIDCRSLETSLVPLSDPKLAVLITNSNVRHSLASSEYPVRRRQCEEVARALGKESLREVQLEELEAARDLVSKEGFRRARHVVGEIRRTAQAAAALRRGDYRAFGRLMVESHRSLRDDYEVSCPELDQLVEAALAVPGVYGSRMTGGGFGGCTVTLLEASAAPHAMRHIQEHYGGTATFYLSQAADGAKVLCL
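Galactose (100 uM) and ATP (35 uM) were turned over by 5 nM GALK for 1 h at RT. Kinase-Glo Plus then converted the remaining ATP into a luminescent signal.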
D1 antagonist – human D1 dopamine receptor antagonism. P21728. HEK293 TREx D1 cells, calcium flux, dopamine EC80; hits give low values. activity change, negative = inhibition, % at 10 µM. 3.2% of 360,000 active. AID 504652; in the data active = activity change below about -30%
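HEK293 T-REx cells expressing inducible, force-coupled D1 receptor; no-wash Ca dye, 30–90 min RT. Cmpd → 180 s read at 1 Hz → EC80 DA → 180 s read.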
Large screens that a line does not name were inactive. Compounds with a hit are over-represented: about 3.9% of the library has one in this group of screens. Unless noted, calls come from the whole dose curve; as a rule, active = well fitted inhibition curve with a large enough effect; inconclusive = small, poorly fitted or top-dose-only effect, or effect the other way; inactive = flat fitted curve, though single readings scatter.

CC(Cc1cccs1)NC(=S)Nc1ccc(Cl)cc1 (stereo not drawn)	D1 antagonist -59.6
COCc1nc2cccnc2n1C1CCN(S(=O)(=O)N(C)C)CC1	none (no result: USP2a inh, Eya2 phos inh, GALK inh)
Cc1ccc(S(=O)(=O)c2c(Nc3ccccc3)sc(C(=O)c3ccc4c(c3)OCO4)c2N)cc1	D1 ag 64 (no result: USP2a inh, Eya2 phos inh, GALK inh)
NCCOc1ccc(C23CC4CC(CC(C4)C2)C3)cc1	D1 potentiator 36, D1 ag 127
CCCn1c2ccccc2c2cnn(CC(=O)N3CCN(c4ccccc4)CC3)c(=O)c21	none (no result: USP2a inh, Eya2 phos inh, GALK inh)
O=C(Cn1nc(-c2ccc(Cl)cc2)ccc1=O)NCc1ccc2c(c1)OCO2	none
Cc1ccc(-c2cnn3c(N4CCOCC4)cc(C)nc23)cc1	none
O=C(NCc1ccccc1Cl)c1c2c(nc3ccccc13)C(=O)N(C1CCCCC1)C2	none (no result: USP2a inh, Eya2 phos inh, GALK inh)
O=C(COC(=O)c1ccc(O)cc1O)Nc1ccc2ccccc2c1	D1 antagonist -37 (no result: GALK inh)
Oc1ccccc1N1CCN(C(=S)Nc2ccc(SC(F)F)cc2)CC1	none
Fc1ccc(Br)cc1C1C=C(c2ccc(Br)s2)Nc2ncnn21 (stereo not drawn)	none
CC(C)(C)C1CCC(=NNc2ccc(S(N)(=O)=O)cc2[N+](=O)[O-])CC1 (stereo not drawn)	none
O=C(COc1ccccc1)NC1CC(=O)N(c2ccc3c(c2)OCCO3)C1 (stereo not drawn)	none (no result: USP2a inh, Eya2 phos inh, GALK inh, D1 antagonist)
COc1ccc(Cl)cc1NC(=O)C1CCCN(c2ncnc3onc(C)c23)C1 (stereo not drawn)	none (no result: USP2a inh, Eya2 phos inh, GALK inh)
Cc1onc(-c2ccccc2)c1C(=O)NC(=S)NNC(=O)c1ccccc1O	D1 ag 143.1
O=C(NCCN1CCCCC1)c1ccc(Cn2c(SCc3ccc(F)cc3)nc3cccnc32)cc1	D1 antagonist -32.3 (no result: USP2a inh, Eya2 phos inh, GALK inh)
COc1ccccc1N(C)C(=O)Cn1c(=O)oc2cc(S(=O)(=O)N3CCCC3)ccc21	none (no result: USP2a inh, Eya2 phos inh, GALK inh)
Fc1ccc(F)c(CNc2ncnc3cc(Cl)ccc23)c1	D1 antagonist -30
N=C1C(c2ccccc2)=C(O)CN1CCO	D1 antagonist -30
CCC(=O)N1CCc2cc(S(=O)(=O)NCCC(=O)Nc3ccc(OC)c(OC)c3)ccc21	D1 antagonist -40 (no result: USP2a inh, Eya2 phos inh, GALK inh)
COc1ccccc1NS(=O)(=O)c1ccc(C)c(C(=O)NC2CCN(Cc3ccccc3)CC2)c1	none (no result: GALK inh)
COc1cccc(-n2c(C)nc3c(cnn3-c3ccc(C)c(C)c3)c2=O)c1	D1 antagonist -48 (no result: USP2a inh, Eya2 phos inh, GALK inh)
CCCOc1ccc(C(=O)NC(=S)NNC(=O)c2c(-c3ccccc3)noc2C)cc1	D1 ag 207.3
COc1cccc(CN2CC(C(=O)NCCSc3nnnn3C)CCC2=O)c1 (stereo not drawn)	D1 antagonist -37
Cc1cc(Cl)ccc1NC(=O)c1cccc(NC(=O)N2CCSc3ncccc32)c1	D1 antagonist -49 (no result: USP2a inh, Eya2 phos inh, GALK inh)
Cc1[nH]nc2c1C(c1ccc(-c3ccc(Cl)cc3)o1)C(C#N)=C(N)O2 (stereo not drawn)	none (no result: GALK inh)
CC(C)(C)C(=O)N1CCN(c2nc3c(F)cccc3s2)CC1	none (no result: USP2a inh, Eya2 phos inh, GALK inh, D1 antagonist)
O=C(CSc1nc(-c2ccc(F)cc2)cc(C(F)(F)F)n1)NCCc1ccccc1	D1 ag 44 (no result: USP2a inh, Eya2 phos inh, GALK inh)
COc1ccc(/C=C2\CCc3ccccc3C2=O)cc1Cn1cccn1	D1 antagonist -49
O/N=C(\c1ccc(Cl)cc1)c1cc2ccccc2o1	D1 ag 32
Cc1cc(NC(=O)c2ccccc2Cl)n(C(C)(C)C)n1	none (no result: GALK inh)
COc1ccc(NC(=O)CSc2nnc(-c3nonc3NC(C)=O)n2C)cc1Cl	none (no result: USP2a inh, Eya2 phos inh, GALK inh)
CCOc1ccc(OCC)c(NS(=O)(=O)c2cc(-c3onc(C)c3C)ccc2OC)c1	none (no result: USP2a inh, Eya2 phos inh, GALK inh)
Cc1cc(NC(=O)COn2nnc3ccc(Cl)cc32)no1	none
Nc1nc2c(s1)CC(c1ccccc1)CC2 (stereo not drawn)	D1 antagonist -30
Cn1cc([N+](=O)[O-])cc1-c1nc2ccccc2n1C	D1 antagonist -34
CCOC(=O)C1CCCN(C(=O)c2cc(-c3ccc(F)cc3)nc3ccccc23)C1 (stereo not drawn)	none
COc1ccc(C)cc1NC(=O)CN1CCN(c2ccccc2F)CC1	none
CCOc1ccc(NC2CCCCC2NS(=O)(=O)c2ccccc2)cc1 (stereo not drawn)	D1 antagonist -35.3
